# Shown are actives, neighbours in structure and some others; about 7.6% of the full set was active somewhere.
# KB-V1 MDR tox – KB-V1 MDR subline cytotoxicity; Potency, µM (titrated, usually from 46.1 µM), usual class: cytotoxic; 400,000 tested, 3.4% active; KB-V1 MDR cells viability, CellTiter-Glo, 72 h; also: nearly all actives have a fitted effect of over 60% in size
#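 Cytotoxicity toward P-gp-expressing KB-V1 cells was determined as loss of CellTiter-Glo luminescence after 72 h at 37 degrees C. Compounds were tested in quantitative HTS format across a concentration range, with curves fitted to normalized data.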
# SW480 rerep – induces DNA re-replication in SW480 colon adenocarcinoma cells; SW480 DNA re-replication, Hoechst DNA content imaging, 48 h; Potency, µM (highest dose often 46.1 µM), hits mostly activators; 340,000 tested, 1.8% active; AID 624297; also: nearly all actives have a fitted effect of over 55% in size
#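 SW480 cells exposed to compounds for 48 hr at 37 C, 5% CO2, then Hoechst-stained 40 min. Nuclear DNA content imaged by fluorescence scanning (405 nm excitation, 500-530 nm emission); re-replication scored as increased high-intensity nuclei.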
# KCNH2 3.1 inh – blocks the human KCNH2 3.1 channel isoform; 340,000 tested, 0.95% active; activity change, % (tested at about 1.8 µM); U2OS KCNH2 3.1, thallium flux FluxOr; hits give low values;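 active = maximum activity change below -70%; inconclusive = maximum activity change from -70% to -50%; inactive = maximum activity change above -50%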;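 also: thallium influx rate constant from kinetic fluorescence after stimulation buffer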
#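 U2OS cells transduced with KCNH2 3.1 mutant virus (1.77 x 10^8 /mL, 4 h), plated overnight at 37 C, loaded 45 min with FluxOr dye plus Red40 quencher. Thallium flux rate constant from kinetic reads after stimulation buffer, normalised to controls.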
# KB-3-1 cytotox – kills parental KB-3-1 adenocarcinoma cells; KB-3-1 viability, CellTiter-Glo ATP luminescence, 72 h; Potency, µM (series often up to 46.1 µM), usual class: cytotoxic; 400,000 tested, 1.4% active; AID 1347075; also: nearly all actives have a fitted effect of over 60% in size
#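 Multi-concentration cytotoxicity screen in KB-3-1 cells grown in DMEM lacking phenol red with 10% FBS. After 72 h at 37 °C with compound, ATP-dependent luminescence was recorded.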
# MCF10A rerep – induces DNA re-replication in MCF 10a normal breast cells; MCF 10A DNA re-replication, Hoechst nuclear intensity, 48 h; 350,000 tested, 2.9% active; Potency, µM (titrated, usually from 46.1 µM), usual class: activators; AID 624296; also: nearly all actives have a fitted effect of over 50% in size
# KCNH2 WT inh – inhibitors of human wildtype KCNH2 potassium channel | activity change, % at 1.84 µM | Q12809 | 340,000 tested, 0.37% active | U2OS, BacMam KCNH2, thallium flux FluxOr; hits give low values;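 active = maximum activity change below -70%; inconclusive = maximum activity change between -70% and -50%; inactive = maximum activity change above -50%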
#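 U2OS cells transduced with wild-type KCNH2 virus are loaded with FluxOr dye for 45 min, and thallium flux is measured in kinetic reads before and after stimulation buffer. Rate constants are normalized to DMSO controls.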
# Hits are given with their value; - = inactive; ? = inconclusive; . = no result shown; [ ] = another dose, or the depositor's remark. Unless noted, calls follow the shape of the dose curve; as a rule, active = well fitted curve in the direction sought with a large enough effect; inconclusive = small, poorly fitted or top-dose-only effect, or another doubt; inactive = no such curve, though single readings can be large; an effect the other way counts as inactive or inconclusive.
SMILES,KB-V1 MDR tox,SW480 rerep,KCNH2 3.1 inh,KB-3-1 cytotox,MCF10A rerep,KCNH2 WT inh
Cc1ccc(-c2c(C)n3c4c(=O)n(C)c(=O)n(C)c4nc3n2-c2cccc(O)c2)cc1,18.4µM,.,.,?,.,.
COc1ccc(-c2ccc3oc(-c4ccsc4)cc(=O)c3c2)cn1,-,2.9µM,-,-,-,-
COc1ccc(NC(=O)CN(Cc2ccccc2)Cc2ccccc2)cc1S(N)(=O)=O,21µM,-,-,-,-,-
CCCCCCCCN1C(=O)[C@H](CC(=O)NCc2ccc(OC)c(OC)c2)C[C@@]2(C(=O)OC)CC(C)(C)CC=C12,21µM,.,.,?,.,.
COc1ccccc1NC(=O)N1CCC(C(=O)c2ccc(F)cc2)CC1,21µM,-,-,-,-,-
Cc1ccc(NC(=O)c2ccc(NCCCN3CCOCC3)c([N+](=O)[O-])c2)cc1Cl,23.1µM,?,-,8.2µM,?,-
Cc1ccc(C(=O)CSc2nnc(COc3ccc(C#N)cc3)n2-c2ccccc2)cc1,-,-,-,-,-,-
CC(=O)N1CCc2c(sc(NC(=O)Cc3ccc(F)cc3)c2C#N)C1,-,-,-,-,-,-
Nc1ccccc1N1C(=O)c2cccc3cccc(c23)C1=O,?,18µM,-,-,8.2µM,-
CS(=O)(=O)N1CCN(c2ccccc2NC(=O)c2ccc([N+](=O)[O-])o2)CC1,?,-,-,-,?,-
O=C(O)c1ccc(N=Nc2c(O)ccc3ncccc23)cc1,?,15µM,-,?,-,-
COc1ccc(S(=O)(=O)N2CCOCC2)cc1NC(=O)CN1CCC(Cc2ccccc2)CC1,12µM,?,-,-,?,-
Cc1nc2nc[nH]n2c(=O)c1NS(=O)(=O)c1ccc(Br)cc1,?,.,.,-,.,.
O=C1CC(/C=C/c2ccccn2)=Nc2ccccc2N1,?,?,-,18µM,-,-
COc1cccc(Nc2nc(N)nc(CCl)n2)c1,-,15µM,-,-,18µM,-
Cc1ccc2[nH]c(=O)c(CN(CCc3ccccc3)Cc3nnnn3CC3CCCO3)cc2c1 (stereo unspecified),15µM,-,-,-,-,-
N#CC1(Cc2ccccc2Cl)c2ccccc2C=CN1C(=O)c1ccccc1 (stereo unspecified),21µM,-,-,?,-,-
CCOC(=O)c1ccc(-c2ccc3ncnc(NCc4cccs4)c3c2)o1,-,.,.,?,.,.
Oc1ccc(C[C@H]2CN([C@@H](Cc3ccccc3)CN3CCCC3CN3C(=S)NC[C@@H]3Cc3ccccc3)C(=S)N2CC2CCCCC2)cc1 (stereo partly specified),-,.,.,?,.,.
COc1ccc(-c2nn(-c3ccccc3)cc2/C=C/C(=O)OCC(=O)Nc2ccccc2C#N)cc1,?,-,-,?,14.6µM,-
CCOc1ccc(C(=O)C(C)OC(=O)C2CCN(c3ccc(C(F)(F)F)cn3)CC2)cc1 (stereo unspecified),?,-,-,?,-,-
CCN1CCN(C(c2cccs2)C(C)NC(=O)c2cccnc2)CC1 (stereo unspecified),-,-,-,-,-,-
Cn1c(=O)c2c(nc(Sc3ncccn3)n2Cc2ccccc2Cl)n(C)c1=O,23µM,-,-,-,?,-
CCOC(=O)N1CCN(c2ncnc3scc(-c4ccc(Cl)cc4)c23)CC1,?,-,-,-,-,-
Fc1ccc(CN2CCN(C(=S)NCCc3ccccc3)CC2)c(Cl)c1,21µM,-,-,?,-,-
SMILES,KB-V1 MDR tox,SW480 rerep,KCNH2 3.1 inh,KB-3-1 cytotox,MCF10A rerep,KCNH2 WT inh
COc1ccccc1N1CCN(C(=O)c2oc3ccc(F)cc3c2C)CC1,?,?,-,?,?,-
COc1ccc(CCn2c(=O)c3cccnc3n(CC(=O)Nc3ccc(C)c(F)c3)c2=O)cc1OC,-,.,.,-,.,.
CCOc1cc(C(=O)N/N=C/C2CC=CCC2)cc(OCC)c1OCC (stereo unspecified),-,23µM,-,-,?,-
COc1cc2c(cc1OC)C(c1ccc(Br)cc1)CC(=O)N2 (stereo unspecified),-,?,-,-,0.65µM,-126
COc1cc(CNCCSc2nnnn2C)cc(Br)c1OCc1ccc(F)cc1,?,?,?,?,?,-
Cc1ccc2c(c1)c1c(n2CC(O)CN2CCCCCC2)CCCC1 (stereo unspecified),-,?,-,-,?,-
Cc1ccc(C(=O)N2CCCC(c3ccc(Cl)cc3)=N2)cc1,-,?,-,-,18µM,-
Cc1ccc(N(C(=O)Cn2nnc3ccccc32)C(C(=O)NC2CCCCC2)c2cn(C)nc2C)cc1 (stereo unspecified),-,-,-,-,-,-
CCN(CC)S(=O)(=O)c1ccc(=O)[nH]c1,-,-,-,-,-,-
O=C(Nc1cccc(C(=O)N2CCCc3ccccc32)c1)c1ccccc1,21µM,?,-,?,15µM,-
COc1ccc(CN(C)C(=O)c2cc(-c3ccccc3)nc3ccc(C)cc23)c(OC)c1,?,.,-,18.4µM,.,-
O=C(Nc1ccnn1C1CCN(C(=O)c2cnsn2)CC1)c1cccc(F)c1,.,-,-,.,-,-
CC(=O)c1ccc(OC(=O)CCc2nc3ccccc3s2)cc1,-,-,-,-,-,-
COC(=O)c1cc(C(=O)N2CCN(c3ncccn3)CC2)cc([N+](=O)[O-])c1,?,-,-,-,-,-
N#CC1=C(N)C2=CCCC[C@H]2[C@H](c2ccc(Br)cc2)C1(C#N)C#N,-,?,-,-,16µM,-
Cc1cc2ncc(-c3ccccc3)nc2cc1C,-,?,-,-,-,-
CCn1c2ccccc2c2cc(C#N)c(N)nc21,-,-,-,-,?,-
Cn1c(SCc2ccc(Br)cc2)nnc1-c1ccccn1,?,-,-,-,-,-
C=CCNC(=S)N/N=C/c1ccc(-c2ccc(OC)cc2)o1,7.3µM,?,-,?,21µM,-
COc1cccc(Sc2nc(-c3ccccc3)ncc2S(C)(=O)=O)c1,-,-,-,-,-,-
